Measured values as given in PubChem BioAssay (NCATS).
Inconclusive results are not listed. The source made the active and inactive calls. Unless noted, calls follow the shape of the dose curve; as a rule, active = well fitted curve in the direction sought with a large enough effect; inconclusive = small, poorly fitted or top-dose-only effect, or another doubt; inactive = no such curve, though single readings can be large; an effect the other way counts as inactive or inconclusive.

Columns and labels:
[1] = molecular target: Estrogen receptor (Homo sapiens) (UniProt P03372); test: qHTS assay for small molecule antagonists of estrogen receptor alpha signaling (AID 588513; active = well fitted curve in the direction sought with a large enough effect in the signal ratio, with a control signal flat, not every such curve was filed as active; the % refers to the signal ratio; also: % is scaled to controls: 0 for no effect and ±100 for the full control effect)
In short: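 Beta-lactamase reporter, antagonist mode, HEK 293 GripTite cells; 0.5nM E2 stimulus, 18 h, 37 C; CCF4 dye 2 h RT; fluorescence. IC50 and efficacy from Hill fits, normalized to E2 and DMSO.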

[2] = molecular target: Estrogen receptor (Homo sapiens) (UniProt P03372); test: qHTS assay for small molecule agonists of estrogen receptor alpha signaling (AID 588514; calls by dose curve;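 also: 0% = vehicle only and 100% = reference agonist; nearly all actives have a fitted effect of over 70% in size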)
In short: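 Read-out: CCF4 fluorescence from a beta-lactamase reporter in ER-alpha-UAS-bla HEK 293 cells after 18 hrs of compound exposure at 37 C. Normalized to 20 nM 17-beta-estradiol (100%) and DMSO (0%).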

[3] = qHTS assay for small molecule antagonists of peroxisome proliferator-activated receptor delta signaling (AID 588535; active = well fitted inhibition curve with a large enough effect in the signal ratio, with a control signal flat, not every such curve was filed as active; the % refers to the signal ratio;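 as to max response: cells co-treated with a PPAR-delta agonist as stimulator during compound exposure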); conditions: HEK293T PPARd-UAS-bla, beta-lactamase FRET ratio, 18 h; 460 nm channel
In short: (§1)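 Compounds tested in titration on PPAR-delta-UAS-bla HEK293T cells grown in charcoal/dextran-stripped serum (2%); beta-lactamase activity read via CCF4 emission at 460 and 530 nm.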

[4] = molecular target: Peroxisome proliferator-activated receptor delta (Homo sapiens) (UniProt Q03181); test: as above
In short: as §1

[5] = qHTS assay for small molecule agonists of retinoid X receptor alpha signaling (AID 588544; calls by dose curve; also: potency is read from the fitted curve at half-maximal effect;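 as to activation: 0% = DMSO basal wells and 100% = reference agonist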); conditions: HEK293T RXRa-UAS-bla, beta-lactamase reporter, 18 h; 530 nm emission
[6] = molecular target: Retinoic acid receptor RXR-alpha (Homo sapiens) (UniProt P19793); test: as above
[7] = molecular target: Thyroid hormone receptor beta (Homo sapiens) (UniProt P10828); test: qHTS assay for small molecule agonists of thyroid hormone receptor beta signaling (AID 588545; calls by dose curve;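 also: 0% = DMSO only and 100% = 10 nM T3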)
In short: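 Efficacy and EC50 values derive from Hill fits of qHTS titration data, normalized to 10 nM T3 and DMSO-only wells. HEK 293 reporter cells were stimulated for 18 hrs at 37 C, with beta-lactamase activity measured by CCF4 fluorescence.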

[8] = qHTS assay for small molecule antagonists of retinoid X receptor alpha signaling (AID 588546; active = well fitted inhibition curve with a large enough effect in the signal ratio, with a control signal flat, not every such curve was filed as active; the % refers to the signal ratio;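 also: cells stimulated with 9-cis-retinoic acid as agonist; % is scaled to controls: 0 for no effect and ±100 for the full control effect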); conditions: HEK293T RXRa-UAS-bla, beta-lactamase ratio, antagonist mode; measured here: W530 green channel, cytotoxicity proxy
In short: (§2)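 Beta-lactamase reporter inhibition, read as CCF4 fluorescence ratio (ex 405, em 460/530 nm) after 2 h at RT. HEK293T UAS-bla cells, 2500/well, were stimulated with 9-cis-RA at 500 or 100 nM final alongside test compound for 18 h at 37 C.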

[9] = molecular target: Retinoic acid receptor RXR-alpha (Homo sapiens) (UniProt P19793); test: as above; conditions: HEK293T RXRa-UAS-bla, beta-lactamase ratio, antagonist mode
In short: as §2

[10] = qHTS assay for small molecule activators of the nuclear factor-kappa B (NF-kB) signaling pathway (AID 651749; active = well fitted activation curve with a large enough effect in the signal ratio; the % refers to the signal ratio; also: series mostly up to about 77 µM; % of control where 0% means no effect); conditions: NF-kB-bla ME-180 cells, beta-lactamase FRET ratio, 16 h; activation: stronger effect = higher value
In short: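 Beta-lactamase reporter expression, controlled by NF-kB response elements in ME-180 cells, was quantified fluorometrically via FRET disruption; cells at 2,000/well had been incubated with 23 nL test compound for 16 hr.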

[11] = qHTS assay for environmental chemicals that activate the Aryl hydrocarbon Receptor (AhR) signaling pathway (AID 651777); conditions: 1A2-DRE human hepatoma cells, luciferase, 24 h; activation: stronger effect = higher value; also: % of control where 0% means no effect; nearly all actives have a fitted effect of over 15% in size
In short: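 Measured luciferase activity, read 30 min after One-Glo addition at room temperature, from human hepatoma cells bearing a dioxin response element–CYP1A2 promoter reporter and exposed to compound for 24 hr at 37 C.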

[12] = molecular target: Peroxisome proliferator-activated receptor alpha (Homo sapiens) (UniProt Q07869); test: qHTS assay for small molecule agonists of the peroxisome proliferator-activated receptor alpha (PPARalpha) signaling pathway (AID 651778); conditions: PathHunter PPARalpha complementation, chemiluminescence, 6 h; max response: stronger effect = higher value; also: % of control where 0% means no effect
In short: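 Cells plated at 2,000/well and held overnight at 37 C, 5% CO2, then compound added by pin tool for 6 hr; after PathHunter detection reagent and 60 min at room temperature, chemiluminescence from enzyme complementation was read.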

[13] = qHTS assay for small molecule agonists of the antioxidant response element (ARE) signaling pathway measured by Nrf2-dependant transcriptional activity (AID 720636; active = well fitted curve in the direction sought with a large enough effect in the repeat runs; an effect the other way counts as inactive or inconclusive;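 also: HepG2 cells with an ARE-driven luciferase reporter; % of control where 0% means no effect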)
In short: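 In HepG2 cells engineered with an Nrf2-responsive luciferase gene, ARE induction was quantified as luminescence after 16 hr compound treatment at 37 C.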

[14] = qHTS assay for small molecule agonists of the antioxidant response element (ARE) signaling pathway measured by Nrf2-dependant transcriptional activity - cell viability counter screen (AID 720653; active = well fitted curve in the direction sought with a large enough effect in the repeat runs; an effect the other way counts as inactive or inconclusive; also: % is scaled to controls: 0 for no effect and ±100 for the full control effect); conditions: ARE-bla HepG2 viability, CellTiter-Glo ATP luminescence, 16 h; max response: stronger effect = lower value
In short: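 ARE-bla HepG2 cells (2,000/well) rested 5 hrs at 37C/5% CO2, then exposed to compounds in DMSO for 16 hrs. Viability was read in the same wells as intracellular ATP by luminescence, 30 min at room temperature after reagent addition.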

[15] = qHTS assay for cell viability of HEK293 cells (AID 743288); conditions: ATP luminescence (CellTiter-Glo), 18 h; max response: stronger effect = lower value; also: % is scaled to controls: 0 for no effect and ±100 for the full control effect; nearly all actives have a fitted effect of over 50% in size
In short: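 ATP luminescence (CellTiter-Glo) reports metabolically competent cell number after parental HEK293 cells, 2,000/well, were treated with DMSO-dissolved compounds for 18 h at 37 C; reagent incubation 30 min, room temperature.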

[16] = qHTS assay for cell viability of the p53RE-bla HCT-116 cell line (AID 743292); also: % is scaled to controls: 0 for no effect and ±100 for the full control effect; nearly all actives have a fitted effect of over 55% in size
In short: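 Intracellular ATP of p53RE-bla HCT-116 cells measured by luciferase luminescence following 16 h compound incubation at 37 C; DMSO-only wells served as vehicle controls.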

[17] = molecular target: Nuclear receptor subfamily 1 group I member 2 (Rattus norvegicus) (UniProt Q9R1A7); test: qHTS assay for small molecule activators of the rat pregnane X receptor (rPXR) signaling pathway (AID 651751; call rule not given here; also: 0% is about no effect); conditions: rPXR reporter cells, luciferase (One-Glo), 24 h
[18] = qHTS assay for small molecule activators of the human pregnane X receptor (PXR) signaling pathway (AID 720659; call rule not given here; also: 0% is about no effect)
[19] = molecular target: Glucocorticoid receptor (Homo sapiens) (UniProt P04150); test: qHTS assay for small molecule antagonists of glucocorticoid receptor signaling (AID 588533; active = well fitted inhibition curve with a large enough effect in the signal ratio, with a control signal flat, not every such curve was filed as active; the % refers to the signal ratio;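 also: cells stimulated with 2 nM dexamethasone as agonist; % is scaled to controls: 0 for no effect and ±100 for the full control effect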)
In short: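 Antagonist-mode qHTS: compound titrations added to GRE-bla HeLa cells, then dexamethasone 2 nM final; 18 h, 37 C. CCF4 FRET fluorescence normalized to dexamethasone and DMSO; IC50 from Hill fit.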

[20] = molecular target: Peroxisome proliferator-activated receptor gamma (Homo sapiens) (UniProt P37231); test: qHTS assay for small molecule agonists of peroxisome proliferator-activated receptor gamma signaling (AID 588536; active = well fitted curve in the direction sought with a large enough effect in the signal ratio, with a control signal flat, not every such curve was filed as active; the % refers to the signal ratio;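 also: 0% = DMSO basal wells and 100% = rosiglitazone at 2 µM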)
In short: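 Beta-lactamase reporter read-out: CCF4 fluorescence (ex 405, em 460/530 nm) after 2 h at RT. HEK293 GeneBLAzer cells were treated for 16 h at 37 C. Hill fits gave EC50 and efficacy versus 2 uM rosiglitazone (100%) and DMSO (0%).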

Sequence of Nuclear receptor subfamily 1 group I member 2 (Rattus norvegicus) (Q9R1A7 whole entry, looked up): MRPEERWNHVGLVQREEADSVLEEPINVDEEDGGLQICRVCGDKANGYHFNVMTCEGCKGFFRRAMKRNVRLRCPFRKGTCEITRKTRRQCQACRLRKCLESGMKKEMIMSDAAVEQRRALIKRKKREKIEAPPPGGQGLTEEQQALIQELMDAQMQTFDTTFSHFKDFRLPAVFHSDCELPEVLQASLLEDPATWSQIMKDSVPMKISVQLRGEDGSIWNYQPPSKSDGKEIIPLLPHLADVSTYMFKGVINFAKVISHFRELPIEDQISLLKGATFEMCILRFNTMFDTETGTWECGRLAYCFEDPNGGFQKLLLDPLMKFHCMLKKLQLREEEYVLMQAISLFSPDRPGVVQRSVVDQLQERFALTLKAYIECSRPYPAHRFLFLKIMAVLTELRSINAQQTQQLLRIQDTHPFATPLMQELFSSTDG
Sequence of Peroxisome proliferator-activated receptor gamma (Homo sapiens) (P37231 whole entry, looked up): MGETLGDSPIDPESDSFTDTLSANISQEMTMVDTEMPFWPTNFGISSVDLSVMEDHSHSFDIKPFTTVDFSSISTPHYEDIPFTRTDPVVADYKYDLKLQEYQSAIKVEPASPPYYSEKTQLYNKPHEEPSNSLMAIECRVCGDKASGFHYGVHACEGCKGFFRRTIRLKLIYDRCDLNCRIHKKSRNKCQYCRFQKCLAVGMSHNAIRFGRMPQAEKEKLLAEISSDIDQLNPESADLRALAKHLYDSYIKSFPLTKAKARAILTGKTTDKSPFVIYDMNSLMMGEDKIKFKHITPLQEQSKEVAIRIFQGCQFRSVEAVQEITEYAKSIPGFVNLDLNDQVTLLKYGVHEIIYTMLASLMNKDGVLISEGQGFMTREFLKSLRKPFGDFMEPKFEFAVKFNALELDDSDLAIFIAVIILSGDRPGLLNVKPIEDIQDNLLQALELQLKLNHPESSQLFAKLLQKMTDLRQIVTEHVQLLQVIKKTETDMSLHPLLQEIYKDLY
Sequence of Peroxisome proliferator-activated receptor delta (Homo sapiens) (Q03181 whole entry, looked up): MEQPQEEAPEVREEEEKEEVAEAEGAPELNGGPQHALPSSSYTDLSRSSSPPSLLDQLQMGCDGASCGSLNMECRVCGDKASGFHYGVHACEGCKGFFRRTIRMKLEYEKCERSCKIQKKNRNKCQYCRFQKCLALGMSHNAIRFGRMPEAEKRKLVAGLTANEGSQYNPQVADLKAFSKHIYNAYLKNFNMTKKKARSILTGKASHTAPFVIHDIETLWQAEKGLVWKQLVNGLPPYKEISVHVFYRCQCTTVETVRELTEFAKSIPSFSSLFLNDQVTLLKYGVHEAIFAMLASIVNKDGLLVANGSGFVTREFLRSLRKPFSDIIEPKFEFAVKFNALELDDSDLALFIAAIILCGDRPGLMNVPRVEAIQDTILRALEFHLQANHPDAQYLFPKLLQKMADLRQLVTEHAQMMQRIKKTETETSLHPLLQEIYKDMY
Sequence of Glucocorticoid receptor (Homo sapiens) (P04150 whole entry, looked up): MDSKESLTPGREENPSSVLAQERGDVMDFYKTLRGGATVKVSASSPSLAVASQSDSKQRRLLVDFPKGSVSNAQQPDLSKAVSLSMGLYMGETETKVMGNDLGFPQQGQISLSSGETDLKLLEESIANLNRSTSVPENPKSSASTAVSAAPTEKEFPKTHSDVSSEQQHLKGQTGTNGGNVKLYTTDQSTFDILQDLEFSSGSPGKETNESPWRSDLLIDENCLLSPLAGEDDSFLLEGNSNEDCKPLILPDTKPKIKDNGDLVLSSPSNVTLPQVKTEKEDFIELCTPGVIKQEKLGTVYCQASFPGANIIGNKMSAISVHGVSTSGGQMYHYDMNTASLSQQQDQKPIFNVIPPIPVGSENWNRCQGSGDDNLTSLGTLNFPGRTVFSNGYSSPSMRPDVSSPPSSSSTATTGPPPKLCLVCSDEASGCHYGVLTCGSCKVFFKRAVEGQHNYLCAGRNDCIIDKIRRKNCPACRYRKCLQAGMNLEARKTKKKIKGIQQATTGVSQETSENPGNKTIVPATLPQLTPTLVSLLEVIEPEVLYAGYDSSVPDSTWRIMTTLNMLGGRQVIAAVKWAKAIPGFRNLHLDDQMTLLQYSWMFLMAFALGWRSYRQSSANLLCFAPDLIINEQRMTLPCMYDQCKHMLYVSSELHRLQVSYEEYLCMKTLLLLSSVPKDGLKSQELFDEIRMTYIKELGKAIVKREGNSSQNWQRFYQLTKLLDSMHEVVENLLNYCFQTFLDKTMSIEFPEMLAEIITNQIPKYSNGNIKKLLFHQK
Sequence of Thyroid hormone receptor beta (Homo sapiens) (P10828 whole entry, looked up): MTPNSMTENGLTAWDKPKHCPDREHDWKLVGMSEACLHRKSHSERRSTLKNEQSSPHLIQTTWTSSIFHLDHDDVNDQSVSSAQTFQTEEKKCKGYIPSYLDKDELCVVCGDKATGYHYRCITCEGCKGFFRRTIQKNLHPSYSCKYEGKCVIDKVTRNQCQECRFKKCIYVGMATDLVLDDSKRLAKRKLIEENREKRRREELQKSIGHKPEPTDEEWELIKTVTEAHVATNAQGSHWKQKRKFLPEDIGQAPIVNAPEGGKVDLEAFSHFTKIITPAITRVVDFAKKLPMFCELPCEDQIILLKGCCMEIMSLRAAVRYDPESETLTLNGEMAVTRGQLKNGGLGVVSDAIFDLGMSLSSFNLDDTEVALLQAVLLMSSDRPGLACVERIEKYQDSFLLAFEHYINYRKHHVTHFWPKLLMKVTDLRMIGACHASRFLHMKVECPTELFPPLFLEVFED
Sequence of Retinoic acid receptor RXR-alpha (Homo sapiens) (P19793 whole entry, looked up): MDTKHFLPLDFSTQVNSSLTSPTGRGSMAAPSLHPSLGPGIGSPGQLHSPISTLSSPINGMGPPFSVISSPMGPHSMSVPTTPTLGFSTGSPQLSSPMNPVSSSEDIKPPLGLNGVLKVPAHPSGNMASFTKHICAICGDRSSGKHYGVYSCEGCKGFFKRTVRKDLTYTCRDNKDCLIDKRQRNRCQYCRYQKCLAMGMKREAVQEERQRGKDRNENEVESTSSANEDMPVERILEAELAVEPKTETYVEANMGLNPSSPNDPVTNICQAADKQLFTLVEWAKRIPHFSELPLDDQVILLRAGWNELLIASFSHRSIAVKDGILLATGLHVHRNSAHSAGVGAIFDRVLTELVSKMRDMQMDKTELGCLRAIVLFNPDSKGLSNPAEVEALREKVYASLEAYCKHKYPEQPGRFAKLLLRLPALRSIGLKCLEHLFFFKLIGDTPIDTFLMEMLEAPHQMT
Sequence of Estrogen receptor (Homo sapiens) (P03372 whole entry, looked up): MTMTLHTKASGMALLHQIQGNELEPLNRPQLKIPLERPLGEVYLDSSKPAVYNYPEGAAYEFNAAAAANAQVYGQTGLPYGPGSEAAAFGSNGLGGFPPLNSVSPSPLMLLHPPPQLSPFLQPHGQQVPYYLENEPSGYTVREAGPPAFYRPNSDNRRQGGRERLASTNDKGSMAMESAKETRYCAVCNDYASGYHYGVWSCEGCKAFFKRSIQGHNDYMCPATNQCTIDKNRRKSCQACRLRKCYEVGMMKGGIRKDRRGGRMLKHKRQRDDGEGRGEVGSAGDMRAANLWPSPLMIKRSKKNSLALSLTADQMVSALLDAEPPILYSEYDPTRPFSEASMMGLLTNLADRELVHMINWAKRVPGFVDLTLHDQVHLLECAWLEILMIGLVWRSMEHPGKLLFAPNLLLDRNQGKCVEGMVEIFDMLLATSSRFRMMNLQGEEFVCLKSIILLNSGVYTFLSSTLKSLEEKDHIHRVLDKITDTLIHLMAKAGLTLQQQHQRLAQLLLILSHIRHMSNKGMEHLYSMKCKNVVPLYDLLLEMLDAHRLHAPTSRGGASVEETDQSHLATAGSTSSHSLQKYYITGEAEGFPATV
Sequence of Peroxisome proliferator-activated receptor alpha (Homo sapiens) (Q07869 whole entry, looked up): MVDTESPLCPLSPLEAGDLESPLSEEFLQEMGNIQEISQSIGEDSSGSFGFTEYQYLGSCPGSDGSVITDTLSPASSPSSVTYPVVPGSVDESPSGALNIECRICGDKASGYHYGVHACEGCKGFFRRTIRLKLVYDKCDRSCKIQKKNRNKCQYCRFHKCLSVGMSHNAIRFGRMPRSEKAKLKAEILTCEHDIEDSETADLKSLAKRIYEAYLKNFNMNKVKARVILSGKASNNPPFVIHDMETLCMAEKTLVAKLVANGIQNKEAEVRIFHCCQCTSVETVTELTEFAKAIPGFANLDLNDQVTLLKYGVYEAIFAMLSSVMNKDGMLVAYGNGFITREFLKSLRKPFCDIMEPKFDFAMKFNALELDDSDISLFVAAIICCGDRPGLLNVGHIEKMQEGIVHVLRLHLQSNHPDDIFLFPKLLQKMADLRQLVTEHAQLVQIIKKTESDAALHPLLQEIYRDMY

SMILES | Potency [1] | Potency [2] | max response [3] [%] | Potency [4] | max response [5] [%] | Potency [6] | Potency [7] | max response [8] [%] | max response [9] | activation [10] | activation [11] | max response [12] | Potency [13] | max response [14] | max response [15] | Potency [16] | max response [17] | outcome [18] | Potency [19] | outcome [20]
CCCC/C=C\CCCCCCCCO | inactive | inactive | 56.8 | inactive | -17 | inactive | inactive | -4.18 | -9.15% (inactive) | -0.809% (inactive) | 0.183% (inactive) | 2.88% (inactive) | inactive | -0.523% (inactive) | -8.96% (inactive) | inactive | 12.2% (inactive) | inactive |  | 
CC(C)Cc1c(C(=O)O)c(C(F)F)nc(C(F)(F)F)c1C1=NCCS1 | inactive | inactive | 45.9 | inactive | -17.4 | inactive | inactive | -0.767 | 6.24% (inactive) | 1.24% (inactive) | -4.01% (inactive) | -0.845% (inactive) | inactive | 3.82% (inactive) | -5.4% (inactive) | inactive | -2.45% (inactive) |  | inactive | inactive
C=Cc1ccc(P(c2ccccc2)c2ccccc2)cc1 | inactive | inactive | 16.9 | inactive | -3.97 | inactive | inactive | -0.204 |  | 0.802% (inactive) | 0.447% (inactive) |  | inactive | -10.4% (inactive) | -7.87% (inactive) | inactive | 0.774% (inactive) | inactive | inactive | inactive
C=C(C)C(=O)OCCCCCCCCCCCCCCCC | inactive | inactive | -9.92 | inactive | -13 | inactive | inactive | -3.04 | -1.04% (inactive) | -3.24% (inactive) | 0.0765% (inactive) | -2.7% (inactive) | inactive | 0.407% (inactive) | -1.34% (inactive) | inactive | 2.75% (inactive) | inactive | inactive | inactive
CCCCCCCCCCCCCCCCCCN | inactive | inactive | 13.6 | inactive | -24 | 15.8 µM (active) | inactive | -8.83 | 4.01% (inactive) | 0.495% (inactive) | 0.284% (inactive) | 0.121% (inactive) | inactive | -7.69% (inactive) | 4.92% (inactive) | inactive | -2.88% (inactive) | inactive | inactive | 
CS/C(=N\O)C(=O)N(C)C | inactive | inactive | 31.5 | inactive | 6.39 | inactive |  | 0.656 | -15.6% (inactive) | -2.88% (inactive) | -0.34% (inactive) | -1.04% (inactive) | inactive | -5.16% (inactive) | -6.73% (inactive) | inactive | -0.0731% (inactive) | inactive | inactive | inactive
CCCCCCCCCc1ccccc1 | inactive | inactive | 1.13 | inactive | -8.55 | inactive | inactive | -10.2 | 2.35% (inactive) | -0.21% (inactive) | 0.637% (inactive) |  | inactive |  | 2.81% (inactive) | inactive | 1.1% (inactive) | inactive | inactive | inactive
O=C(O)c1ccc(C(=O)O)c(C(=O)O)c1 | inactive | inactive | -62.8 | inactive | -17.6 | inactive | inactive | -4.49 | -0.212% (inactive) | -0.152% (inactive) | 0.771% (inactive) | -1.17% (inactive) | inactive | -4.75% (inactive) | -0.128% (inactive) | inactive | 0.399% (inactive) | inactive |  | inactive
Cn1c(=O)[nH]c(=O)n(C2CCC(O)CC2)c1=O (centres undefined) | inactive | inactive | 54.4 | inactive | -1.18 | inactive | inactive | -1.59 | -0.444% (inactive) | -0.274% (inactive) | 1.88% (inactive) | -2.74% (inactive) | inactive | 7.46% (inactive) | -0.781% (inactive) |  | -2.03% (inactive) | inactive | inactive | 
CC(Cl)(Cl)C(=O)OCCOc1cc(Cl)c(Cl)cc1Cl | inactive | inactive | -5.22 | inactive | -6.02 | inactive | inactive | -16.7 | 0.808% (inactive) | -1.51% (inactive) | 1.95% (inactive) | 6.22% (inactive) |  | 2.91% (inactive) | -9.39% (inactive) | inactive | -0.3% (inactive) |  | inactive | inactive
CC1(C)[C@@H](C=C(Cl)Cl)[C@@H]1C(=O)OCc1cccc(Oc2ccccc2)c1 | inactive | inactive | -21.4 | inactive |  |  |  | -10.2 | -8.61% (inactive) |  | -0.62% (inactive) | -0.645% (inactive) | inactive | -5.58% (inactive) | -11.2% (inactive) | inactive |  |  | inactive | 
